# In ChEMBL document CHEMBL4513146, “CO-ADD screening of Karazin Kharkiv National University (Ukraine) compounds”:
# Measured potencies and affinities stand elsewhere.
# Legend:
# Staphylococcus aureus = details: Concentration 32 ug.mL-1;; ASSAY_TEST Inhibition of Bacterial Growth; detection method Absorption (OD600); MEDIA CAMHB; plate type 384well; NBS; CORNING #3640; time 18 hr
# Escherichia coli = details: Concentration 32 ug.mL-1;; ASSAY_TEST Inhibition of Bacterial Growth; detection method Absorption (OD600); MEDIA CAMHB; plate type 384well; NBS; CORNING #3640; time 18 hr
Compound,Inhibition (Staphylococcus aureus) [%],Inhibition (Escherichia coli) [%]
CC(C)CCn1c(=O)c2sccc2n2c(=O)n(CC(N)=O)nc12,1.13,-3.19
CCOc1ccccc1NC(=O)Cn1nc2c(Sc3cccc(C)c3)nccn2c1=O,3.15,-1.9
O=C(CSc1nnc2c3cc(-c4ccccc4)nn3ccn12)Nc1cccc(Br)c1,9.78,2.01
Cc1nc(-c2ccccn2)cc2nn(CC(=O)Nc3ccccc3C(F)(F)F)c(=O)n12,2.98,-9.66
CSc1cccc(NC(=O)Cn2nc3c(SCc4ccc(Cl)cc4)nccn3c2=O)c1,-9.65,-9.35
COc1cccc(-n2ccn3c(SCc4c(F)cccc4Cl)nnc3c2=O)c1,2.96,-9.46
COc1ccc(NC(=O)Cn2nc3ccc(SC(C)C)nn3c2=O)cc1OC,-2.31,0.47
O=C(Cn1nc2c(Oc3ccccc3)nccn2c1=O)Nc1ccccc1C(F)(F)F,2.85,-0.6
Cc1ccc(NC(=O)Cn2nc3c(SC4CCCCC4)nccn3c2=O)cc1F,10.42,-1.05
O=C(Cn1nc2c(N3CCOCC3)nccn2c1=O)NCc1ccccc1Cl,17.61,4.36
O=c1c2nn(Cc3c(F)cccc3Cl)c(=O)n2ccn1-c1ccccc1,-4.83,2.37
CCOC(=O)c1ccccc1NC(=O)Cn1c(=O)c2nnc(C(C)C)n2c2ccccc21,9.86,0.49
O=C(Cn1nc2ccc(SC3CCCCC3)nn2c1=O)NCc1ccc(Cl)cc1,6.56,-1.29
